Consider eight sequences from article PMC11006913.

Common to all, as to assay: PBM; 200 nM protein, PBS
Holding throughout (settings): dsDNA, one strand shown

Assay [1] addresses HOXB9 (Homo sapiens, UniProt P17482 171-250, T197M).
Assay [2] addresses PRRX1 (Homo sapiens, UniProt P54821 80-166, F113S).
Assay [3] concerns the target HOXB9 (Homo sapiens, UniProt P17482 171-250).
Assay [4] addresses MSX2 (Homo sapiens, UniProt P35548 130-214, R199I).
Assay [5] has as its target HOXD13 (Homo sapiens, UniProt P35453 263-343, T313R).
Assay [6] deals with HOXD13 (Homo sapiens, UniProt P35453 263-343).
The target in assay [7] is MSX2 (Homo sapiens, UniProt P35548 130-214).
The target of assay [8] is HOXD13 (Homo sapiens, UniProt P35453 263-343, T313A).
The target of assay [9] is HOXB9 (Homo sapiens, UniProt P17482 171-250, R186Q).
The target of assay [10] is MSX2 (Homo sapiens, UniProt P35548 130-214, F161Y).
Assay [11] concerns the target PRRX1 (Homo sapiens, UniProt P54821 80-166).
Assay [12] deals with T1, PAX4 (Homo sapiens, UniProt O43316 9-242, R200K).
T1 sequence: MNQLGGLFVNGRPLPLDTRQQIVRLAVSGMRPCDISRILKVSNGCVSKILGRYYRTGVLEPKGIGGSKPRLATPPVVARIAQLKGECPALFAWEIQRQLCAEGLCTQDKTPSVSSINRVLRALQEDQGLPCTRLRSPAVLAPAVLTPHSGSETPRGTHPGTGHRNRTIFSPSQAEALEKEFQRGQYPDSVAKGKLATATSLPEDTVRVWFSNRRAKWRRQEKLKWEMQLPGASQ

Assay [13] deals with T2, PAX4 (Homo sapiens, UniProt O43316 9-242).
T2 sequence: T1 sequence with K192R

For assay [14], the target named is T3, PAX4 (Homo sapiens, UniProt O43316 9-242, R200Q).
T3 sequence: T1 sequence with K192Q

Assay [15] deals with T4, PAX4 (Homo sapiens, UniProt O43316 9-242, F177V).
T4 sequence: T1 sequence with F169V, K192R

For assay [16], the target named is T5, PAX4 (Homo sapiens, UniProt O43316 9-242, F177Y).
T5 sequence: T1 sequence with F169Y, K192R

Assay [17] concerns the target T6, PAX4 (Homo sapiens, UniProt O43316 9-242, R227W).
T6 sequence: T1 sequence with K192R, R219W

Assay [18] has as its target HOXA7 (Homo sapiens, UniProt P31268 116-202).
Assay [19] addresses HOXB6 (Homo sapiens, UniProt P17509 132-218, K202E).
In assay [20] the target is HOXA4 (Homo sapiens, UniProt Q00056 201-287, R217L).
Assay [21] deals with HOXA7 (Homo sapiens, UniProt P31268 116-202, W177C).
The target in assay [22] is HOXA4 (Homo sapiens, UniProt Q00056 201-287, W262F).
Assay [23] deals with HOXB6 (Homo sapiens, UniProt P17509 132-218).
The target of assay [24] is PROP1 (Homo sapiens, UniProt O75360 56-141).
The target in assay [25] is PROP1 (Homo sapiens, UniProt O75360 56-141, R99H).
Assay [26] has as its target PROP1 (Homo sapiens, UniProt O75360 56-141, F88S).
The target of assay [27] is HOXC10 (Homo sapiens, UniProt Q9NYD6 254-340).
For assay [28], the target named is HOXC10 (Homo sapiens, UniProt Q9NYD6 254-340, K271E).
The target of assay [29] is VAX1 (Homo sapiens, UniProt Q5SQQ9 86-172).
Assay [30] deals with VAX1 (Homo sapiens, UniProt Q5SQQ9 86-172, T142I).
Assay [31] deals with VAX1 (Homo sapiens, UniProt Q5SQQ9 86-172, K157R).
Assay [32] deals with HOXC9 (Homo sapiens, UniProt P31274 178-260, K195R).
Assay [33] addresses HOXC9 (Homo sapiens, UniProt P31274 178-260).
Assay [34] addresses HOXC9 (Homo sapiens, UniProt P31274 178-260, R193K).
Assay [35] addresses HOXC9 (Homo sapiens, UniProt P31274 178-260, R222W).
The target in assay [36] is NKX3-2 (Homo sapiens, UniProt P78367 192-278, P234S).
In assay [37] the target is NKX3-2 (Homo sapiens, UniProt P78367 192-278).

Residue numbers refer to the chain shown, from its start.

HOXB9 (Homo sapiens, UniProt P17482 171-250), sequence (P17482 171-250): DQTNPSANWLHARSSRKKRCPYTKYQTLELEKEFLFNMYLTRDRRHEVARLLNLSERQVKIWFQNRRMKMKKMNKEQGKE
HOXC10 (Homo sapiens, UniProt Q9NYD6 254-340), sequence (Q9NYD6 254-340): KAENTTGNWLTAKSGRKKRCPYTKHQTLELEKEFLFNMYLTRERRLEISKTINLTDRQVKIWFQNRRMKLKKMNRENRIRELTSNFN
HOXB9 (Homo sapiens, UniProt P17482 171-250, R186Q), sequence (P17482 171-250 R186Q): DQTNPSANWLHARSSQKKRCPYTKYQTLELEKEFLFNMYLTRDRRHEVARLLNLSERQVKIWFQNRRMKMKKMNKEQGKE
HOXC10 (Homo sapiens, UniProt Q9NYD6 254-340, K271E), sequence (Q9NYD6 254-340 K271E): as the sequence (Q9NYD6 254-340) above, with K18E counted along it
HOXB9 (Homo sapiens, UniProt P17482 171-250, T197M), sequence (P17482 171-250 T197M): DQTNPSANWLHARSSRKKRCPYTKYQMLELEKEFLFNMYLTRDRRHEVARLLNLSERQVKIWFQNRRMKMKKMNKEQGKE
HOXB6 (Homo sapiens, UniProt P17509 132-218, K202E), sequence (P17509 132-218 K202E): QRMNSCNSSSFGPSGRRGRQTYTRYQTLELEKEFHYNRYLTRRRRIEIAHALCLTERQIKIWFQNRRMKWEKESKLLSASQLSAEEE
HOXB6 (Homo sapiens, UniProt P17509 132-218), sequence (P17509 132-218): as the sequence (P17509 132-218 K202E) above, with E71K counted along it
PRRX1 (Homo sapiens, UniProt P54821 80-166, F113S), sequence (P54821 80-166 F113S): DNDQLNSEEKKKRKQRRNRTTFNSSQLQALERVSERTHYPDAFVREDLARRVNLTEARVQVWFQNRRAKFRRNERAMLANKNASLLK
MSX2 (Homo sapiens, UniProt P35548 130-214, R199I), sequence (P35548 130-214 R199I): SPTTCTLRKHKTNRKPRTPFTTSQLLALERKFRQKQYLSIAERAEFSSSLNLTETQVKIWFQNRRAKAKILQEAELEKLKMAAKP
HOXC9 (Homo sapiens, UniProt P31274 178-260, R222W), sequence (P31274 178-260 R222W): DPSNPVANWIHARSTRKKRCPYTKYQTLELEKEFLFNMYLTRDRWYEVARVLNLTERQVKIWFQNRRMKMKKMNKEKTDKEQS
HOXC9 (Homo sapiens, UniProt P31274 178-260, R193K), sequence (P31274 178-260 R193K): as the sequence (P31274 178-260 R222W) above, with R16K, W45R counted along it
PROP1 (Homo sapiens, UniProt O75360 56-141), sequence (O75360 56-141): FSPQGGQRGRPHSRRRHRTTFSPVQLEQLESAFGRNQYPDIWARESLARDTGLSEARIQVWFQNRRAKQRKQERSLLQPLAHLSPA
HOXA4 (Homo sapiens, UniProt Q00056 201-287, W262F), sequence (Q00056 201-287 W262F): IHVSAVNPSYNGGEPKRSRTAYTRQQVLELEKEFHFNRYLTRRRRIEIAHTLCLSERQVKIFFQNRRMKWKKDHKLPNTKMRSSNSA
HOXC9 (Homo sapiens, UniProt P31274 178-260, K195R), sequence (P31274 178-260 K195R): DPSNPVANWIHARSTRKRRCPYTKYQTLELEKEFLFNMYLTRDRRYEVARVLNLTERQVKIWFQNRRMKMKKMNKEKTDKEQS
MSX2 (Homo sapiens, UniProt P35548 130-214), sequence (P35548 130-214): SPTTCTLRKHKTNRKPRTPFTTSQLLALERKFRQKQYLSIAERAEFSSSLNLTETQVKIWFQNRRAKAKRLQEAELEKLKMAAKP
MSX2 (Homo sapiens, UniProt P35548 130-214, F161Y), sequence (P35548 130-214 F161Y): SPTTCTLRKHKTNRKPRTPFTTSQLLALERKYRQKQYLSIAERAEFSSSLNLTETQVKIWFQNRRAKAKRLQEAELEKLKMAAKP
HOXA7 (Homo sapiens, UniProt P31268 116-202), sequence (P31268 116-202): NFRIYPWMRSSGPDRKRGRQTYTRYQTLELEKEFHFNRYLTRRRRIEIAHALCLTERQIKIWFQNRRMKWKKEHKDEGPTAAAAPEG
HOXA7 (Homo sapiens, UniProt P31268 116-202, W177C), sequence (P31268 116-202 W177C): as the sequence (P31268 116-202) above, with W62C counted along it
VAX1 (Homo sapiens, UniProt Q5SQQ9 86-172), sequence (Q5SQQ9 86-172): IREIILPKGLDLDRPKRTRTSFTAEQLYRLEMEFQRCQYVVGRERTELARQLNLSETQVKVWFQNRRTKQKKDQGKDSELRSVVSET
VAX1 (Homo sapiens, UniProt Q5SQQ9 86-172, T142I), sequence (Q5SQQ9 86-172 T142I): as the sequence (Q5SQQ9 86-172) above, with T57I counted along it
PROP1 (Homo sapiens, UniProt O75360 56-141, R99H), sequence (O75360 56-141 R99H): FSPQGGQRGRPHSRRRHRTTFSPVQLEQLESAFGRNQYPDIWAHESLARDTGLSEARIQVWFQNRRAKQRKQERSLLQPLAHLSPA
HOXD13 (Homo sapiens, UniProt P35453 263-343, T313A), sequence (P35453 263-343 T313A): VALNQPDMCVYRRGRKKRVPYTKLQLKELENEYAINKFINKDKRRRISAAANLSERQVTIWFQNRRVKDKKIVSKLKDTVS
PROP1 (Homo sapiens, UniProt O75360 56-141, F88S), sequence (O75360 56-141 F88S): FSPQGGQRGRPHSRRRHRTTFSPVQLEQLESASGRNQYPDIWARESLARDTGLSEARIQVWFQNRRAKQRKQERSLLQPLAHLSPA
HOXD13 (Homo sapiens, UniProt P35453 263-343), sequence (P35453 263-343): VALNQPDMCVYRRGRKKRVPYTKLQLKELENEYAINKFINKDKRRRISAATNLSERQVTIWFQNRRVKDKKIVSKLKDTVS
VAX1 (Homo sapiens, UniProt Q5SQQ9 86-172, K157R), sequence (Q5SQQ9 86-172 K157R): as the sequence (Q5SQQ9 86-172) above, with K72R counted along it
HOXC9 (Homo sapiens, UniProt P31274 178-260), sequence (P31274 178-260): as the sequence (P31274 178-260 R222W) above, with W45R counted along it
NKX3-2 (Homo sapiens, UniProt P78367 192-278, P234S), sequence (P78367 192-278 P234S): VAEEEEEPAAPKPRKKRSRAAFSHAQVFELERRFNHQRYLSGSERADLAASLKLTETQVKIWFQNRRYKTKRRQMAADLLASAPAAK
PRRX1 (Homo sapiens, UniProt P54821 80-166), sequence (P54821 80-166): as the sequence (P54821 80-166 F113S) above, with S34F counted along it
NKX3-2 (Homo sapiens, UniProt P78367 192-278), sequence (P78367 192-278): as the sequence (P78367 192-278 P234S) above, with S43P counted along it
HOXD13 (Homo sapiens, UniProt P35453 263-343, T313R), sequence (P35453 263-343 T313R): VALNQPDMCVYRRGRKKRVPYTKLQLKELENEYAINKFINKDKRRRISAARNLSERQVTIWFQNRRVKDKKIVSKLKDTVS
HOXA4 (Homo sapiens, UniProt Q00056 201-287, R217L), sequence (Q00056 201-287 R217L): as the sequence (Q00056 201-287 W262F) above, with R17L, F62W counted along it

For ACCGGCAG, the binding signal in the assay with HOXB9 [1] is 8.5 upbm affinity estimate (log intensity, higher = more binding, comparable within an allelic series); with PRRX1 [2], 9.27 upbm affinity estimate (log intensity, higher = more binding, comparable within an allelic series); in the assay with HOXB9 [3], 8.43 upbm affinity estimate (log intensity, higher = more binding, comparable within an allelic series); with MSX2 [4] it was 9.63 upbm affinity estimate (log intensity, higher = more binding, comparable within an allelic series); with HOXD13 [5] it was 9.44 upbm affinity estimate (log intensity, higher = more binding, comparable within an allelic series); in the assay with HOXD13 [6] it was 9.57 upbm affinity estimate (log intensity, higher = more binding, comparable within an allelic series). For the same sequence, the binding signal is 9.62 upbm affinity estimate (log intensity, higher = more binding, comparable within an allelic series) in the assay with MSX2 [7]; 9.67 upbm affinity estimate (log intensity, higher = more binding, comparable within an allelic series) in the assay with HOXD13 [8]; 8.48 upbm affinity estimate (log intensity, higher = more binding, comparable within an allelic series) in the assay with HOXB9 [9]; 9.59 upbm affinity estimate (log intensity, higher = more binding, comparable within an allelic series) with MSX2 [10]; 9.41 upbm affinity estimate (log intensity, higher = more binding, comparable within an allelic series) with PRRX1 [11].

Regarding CCCGCGGC, the binding signal with HOXB9 [1] is 8.53 upbm affinity estimate (log intensity, higher = more binding, comparable within an allelic series); with PAX4 [12] it was 9.28 upbm affinity estimate (log intensity, higher = more binding, comparable within an allelic series); with PAX4 [13], 9.32 upbm affinity estimate (log intensity, higher = more binding, comparable within an allelic series); in the assay with HOXB9 [3], 8.39 upbm affinity estimate (log intensity, higher = more binding, comparable within an allelic series); in the assay with PAX4 [14] it was 9.34 upbm affinity estimate (log intensity, higher = more binding, comparable within an allelic series); in the assay with PAX4 [15], 9.09 upbm affinity estimate (log intensity, higher = more binding, comparable within an allelic series). Also, the binding signal is 9.18 upbm affinity estimate (log intensity, higher = more binding, comparable within an allelic series) in the assay with PAX4 [16]; 8.48 upbm affinity estimate (log intensity, higher = more binding, comparable within an allelic series) with HOXB9 [9]; 9.24 upbm affinity estimate (log intensity, higher = more binding, comparable within an allelic series) in the assay with PAX4 [17].

In the case of AATTACCA, the binding signal is 10.1 upbm affinity estimate (log intensity, higher = more binding, comparable within an allelic series) with HOXB9 [1]; 11.2 upbm affinity estimate (log intensity, higher = more binding, comparable within an allelic series) with HOXA7 [18]; 11.1 upbm affinity estimate (log intensity, higher = more binding, comparable within an allelic series) with PRRX1 [2]; 9.98 upbm affinity estimate (log intensity, higher = more binding, comparable within an allelic series) in the assay with HOXB6 [19]; 11.9 upbm affinity estimate (log intensity, higher = more binding, comparable within an allelic series) with HOXA4 [20]; 12.2 upbm affinity estimate (log intensity, higher = more binding, comparable within an allelic series) in the assay with MSX2 [4]. Moreover, the binding signal was 8.87 upbm affinity estimate (log intensity, higher = more binding, comparable within an allelic series) with HOXA7 [21]; 11.4 upbm affinity estimate (log intensity, higher = more binding, comparable within an allelic series) in the assay with HOXA4 [22]; 11.7 upbm affinity estimate (log intensity, higher = more binding, comparable within an allelic series) with HOXB6 [23].

As to GGTGGAGA, the binding signal in the assay with HOXB9 [1] is 8.58 upbm affinity estimate (log intensity, higher = more binding, comparable within an allelic series); with HOXB6 [19], 9.03 upbm affinity estimate (log intensity, higher = more binding, comparable within an allelic series); with HOXB9 [3], 8.51 upbm affinity estimate (log intensity, higher = more binding, comparable within an allelic series); in the assay with PROP1 [24] it was 6.89 upbm affinity estimate (log intensity, higher = more binding, comparable within an allelic series); with PROP1 [25], 6.82 upbm affinity estimate (log intensity, higher = more binding, comparable within an allelic series); in the assay with HOXB9 [9] it was 8.56 upbm affinity estimate (log intensity, higher = more binding, comparable within an allelic series). Also, the binding signal with PROP1 [26] is 6.65 upbm affinity estimate (log intensity, higher = more binding, comparable within an allelic series); with HOXB6 [23], 9.09 upbm affinity estimate (log intensity, higher = more binding, comparable within an allelic series).

For CTGCTCCC, the binding signal with HOXB9 [1] was 8.68 upbm affinity estimate (log intensity, higher = more binding, comparable within an allelic series); with HOXC10 [27], 10.1 upbm affinity estimate (log intensity, higher = more binding, comparable within an allelic series); in the assay with HOXB9 [3] it was 8.67 upbm affinity estimate (log intensity, higher = more binding, comparable within an allelic series); with HOXC10 [28] it was 10.1 upbm affinity estimate (log intensity, higher = more binding, comparable within an allelic series); with VAX1 [29], 7.16 upbm affinity estimate (log intensity, higher = more binding, comparable within an allelic series); with HOXB9 [9], 8.65 upbm affinity estimate (log intensity, higher = more binding, comparable within an allelic series). In addition, the binding signal in the assay with VAX1 [30] is 7.2 upbm affinity estimate (log intensity, higher = more binding, comparable within an allelic series); in the assay with VAX1 [31] it was 7.01 upbm affinity estimate (log intensity, higher = more binding, comparable within an allelic series).

For ACATTAAA, the binding signal with HOXB9 [1] is 9.92 upbm affinity estimate (log intensity, higher = more binding, comparable within an allelic series); with HOXC9 [32], 12.6 upbm affinity estimate (log intensity, higher = more binding, comparable within an allelic series); in the assay with HOXB9 [3] it was 12 upbm affinity estimate (log intensity, higher = more binding, comparable within an allelic series); with HOXC9 [33], 12.6 upbm affinity estimate (log intensity, higher = more binding, comparable within an allelic series); with HOXC9 [34], 12.6 upbm affinity estimate (log intensity, higher = more binding, comparable within an allelic series); with HOXC10 [28], 11.8 upbm affinity estimate (log intensity, higher = more binding, comparable within an allelic series). Besides, the binding signal with HOXB9 [9] was 11.7 upbm affinity estimate (log intensity, higher = more binding, comparable within an allelic series); with HOXC9 [35] it was 11 upbm affinity estimate (log intensity, higher = more binding, comparable within an allelic series).

Turning to GGCAGACC, the binding signal with HOXB9 [1] is 8.55 upbm affinity estimate (log intensity, higher = more binding, comparable within an allelic series); with HOXC10 [27] it was 10.1 upbm affinity estimate (log intensity, higher = more binding, comparable within an allelic series); with HOXB9 [3], 8.57 upbm affinity estimate (log intensity, higher = more binding, comparable within an allelic series); with HOXC10 [28], 10.1 upbm affinity estimate (log intensity, higher = more binding, comparable within an allelic series); with HOXB9 [9], 8.65 upbm affinity estimate (log intensity, higher = more binding, comparable within an allelic series); with NKX3-2 [36], 10.4 upbm affinity estimate (log intensity, higher = more binding, comparable within an allelic series). Moreover, the binding signal with NKX3-2 [37] was 10.3 upbm affinity estimate (log intensity, higher = more binding, comparable within an allelic series).

Regarding AGTCGTTA, the binding signal is 10 upbm affinity estimate (log intensity, higher = more binding, comparable within an allelic series) in the assay with HOXB9 [1]; 12.2 upbm affinity estimate (log intensity, higher = more binding, comparable within an allelic series) with HOXC10 [27]; 12.1 upbm affinity estimate (log intensity, higher = more binding, comparable within an allelic series) in the assay with HOXC10 [28].
